# Assay results taken from PubChem BioAssay (NCI).
# About 83,000 compounds went through this panel and 20% of them were active in at least one assay; those are over-represented in the sample as a whole.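 Each cell line was grown in a 96-well plate and treated with one concentration of compound for 48 hours. Values below 10 were considered active.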 Unmarked numbers belong to inactive results. Active and inactive are the calls of the source.
# Tests used:
# Assay in all cases: NCI-60 one-dose screen, 48 h (100 = growth as untreated, 0 = no growth, -100 = all killed)
# Conditions in all cases: 10 µM unless noted
# SK-MEL-2 melanoma = system: SK-MEL-2 melanoma
# EKVX NSCLC = system: EKVX NSCLC
# SN12C renal = system: SN12C renal
# UO-31 renal = system: UO-31 renal
# TK-10 renal = system: TK-10 renal
# ACHN renal = system: ACHN renal
# A498 renal = system: A498 renal
# CCRF-CEM leukemia = system: CCRF-CEM leukemia
# MOLT-4 leukemia = system: MOLT-4 leukemia
# SR leukemia = system: SR leukemia
Structure (SMILES),growth (SK-MEL-2 melanoma),growth (EKVX NSCLC),growth (SN12C renal),growth (UO-31 renal),growth (TK-10 renal),growth (ACHN renal),growth (A498 renal),growth (CCRF-CEM leukemia),growth (MOLT-4 leukemia),growth (SR leukemia)
CCCn1c2cc(OCc3cn(-c4ccc(Cl)cc4)nn3)ccc2c2ccnc(C)c21,87%,80.1%,34.2%,46.4%,113%,34.3%,76.2%,56.8%,57.1%,-32.4% (active)
C=C(C)[C@@H]1CC[C@]2(C(=O)O)CC[C@]3(C)[C@H](CC[C@@H]4[C@@]5(C)C[C@@H](CC#Cc6ccccc6C)C(=O)C(C)(C)[C@@H]5CC[C@]43C)[C@@H]12,41.1%,28.1%,37.8%,29.4%,27.3%,29.4%,10.7%,31.1%,13.3%,23%
COc1ccc2cc(/C=C3\N=C(c4cc(OC)c(OC)c(OC)c4)OC3=O)c(OC)nc2c1,106%,103%,94.2%,95.8%,106%,101%,99.5%,111%,94.8%,95.8%
COc1ccc2[nH]c3nc4cnccc4cc3c2c1,110%,72.2%,101%,71.2%,111%,98.3%,114%,98.1%,102%,103%
Cc1nccc2c3ccc(OCc4cn(-c5ccc(Br)cc5)nn4)cc3n(CC(C)C)c12,53%,59.5%,61.5%,38.4%,41.1%,61.9%,53%,35.1%,2.93% (active),-13.9% (active)
c1ccc(-c2cn3ccnc3c(-c3ccc4c(c3)ncn4C3CCCCC3)n2)cc1,106%,97.5%,95.2%,79.1%,106%,104%,106%,88.3%,60.3%,55.4%
NCCCn1c2c(c3cc(-c4ccn[nH]4)ccc3c1=O)C(=O)c1ccccc1-2,105%,77%,49.1%,47.7%,72.3%,20.4%,72%,16.5%,-9.41% (active),-2.64% (active)
COc1ccc2c(c1)Oc1nc(N)c(C#N)c(N)c1C2Sc1ccc(SC)cc1 (stereo not given),-25.6% (active),32.6%,21.7%,5.13% (active),-16.4% (active),-66.3% (active),95.4%,-2.59% (active),0.548% (active),-17.5% (active)
c1ccc(-c2n(Cc3ccc4ccccc4n3)cc[n+]2Cc2ccc3ccccc3n2)cc1,-5.81% (active),70.2%,22.1%,76.5%,58.7%,96.8%,56.1%,28.4%,37.9%,25.1%
Cc1nc2sc(C(=O)Nc3ccccc3Cl)c(N)c2cc1C(C)O (stereo not given),75%,89%,89.4%,96.3%,81.7%,96.2%,70.7%,79.5%,64%,33.2%
Cc1cc(O)cc(O)c1N=NC1=NCCS1,98.3%,96.5%,109%,89.9%,135%,97.3%,-6.58% (active),101%,94.1%,97.1%
C=C1C(=O)O[C@H]2[C@H]1CC/C(COC(=O)CCCCCCCC(=O)OC/C1=C/CC[C@@]3(C)O[C@H]3[C@H]3OC(=O)C(=C)[C@@H]3CC1)=C\CC[C@@]1(C)O[C@@H]21,59.9%,18.5%,4.85% (active),-22.1% (active),3.41% (active),-24.8% (active),109%,5.92% (active),2.39% (active),0.728% (active)
O=C(C[n+]1cccc2cc(Cl)ccc21)c1ccc2c(c1)CCCC2,28.3%,44.7%,10.1%,91.4%,62%,86.2%,74%,16%,1.84% (active),19%
O=C(/C(=C\c1c(-c2ccccc2)[nH]c2ccccc12)S(=O)(=O)c1ccccc1)c1ccccc1,35.8%,28.7%,82%,60.9%,78.2%,48.7%,54.3%,21%,3.71% (active),15.1%
N#Cc1c(-c2ccc(F)cc2)nc(N/N=C/c2cccc(O)c2)nc1N1CCOCC1,85.9%,86.9%,96.7%,45.3%,63.3%,66.9%,78.7%,56.4%,40%,2.93% (active)
O=[N+]([O-])c1ccc(Oc2ccc(-c3ccccc3)cc2)cc1,103%,85.1%,96.6%,79.5%,88.5%,101%,84.5%,78.3%,70.4%,77.8%
CCOc1ccc(C2N(c3cc(OC)c(OC)c(OC)c3)C(=O)C2(F)F)cc1 (stereo not given),91.8%,75.3%,51%,51.9%,103%,55.3%,92.3%,10.2%,18.1%,16.2%
C=C1C(=O)O[C@H]2[C@H]1CC/C(COC(=O)NCc1nc3ccccc3[nH]1)=C\CC[C@@]1(C)O[C@@H]21,60.2%,83%,81.6%,75.5%,74.3%,91.4%,135%,10.9%,77.3%,54.1%
[2H]c1nc(Nc2ncc3cc(C(=O)N(C)C)n(C4CCCC4)c3n2)c([2H])c([2H])c1N1C([2H])([2H])C([2H])([2H])NC([2H])([2H])C1([2H])[2H],83.9%,64.4%,67.9%,52.5%,37%,47.1%,76.8%,38.5%,5.14% (active),26.6%
CC(=O)c1ccc(NC(=O)CSc2nnc(-c3cc(-c4ccc(C)cc4)nc4ccccc34)o2)cc1,81.5%,78.3%,20%,11.5%,43%,63.6%,70.5%,53.6%,43.5%,-12.5% (active)
O=C1C(Cl)=C(Nc2ccc3c(c2NC2=C(Cl)C(=O)c4ccccc4C2=O)C(=O)c2ccccc2C3=O)C(=O)c2ccccc21,40.8%,34.5%,4.99% (active),23.1%,77.3%,29.2%,50.5%,17.8%,8.53% (active),13.3%
CC(C)(C)c1ccc(O)c(Cc2cc(C(C)(C)C)ccc2O)c1,80%,78.5%,87.5%,85.7%,94.2%,106%,87.3%,0.931% (active),64.6%,24.5%
CC(=O)[C@@H]1CC[C@]2(C(=O)O)CC[C@]3(C)[C@H](CC[C@@H]4[C@@]5(C)Cc6c([nH]c7ccccc67)C(C)(C)[C@@H]5CC[C@]43C)[C@@H]12,79.5%,42.3%,69.3%,48.6%,63.6%,46.5%,61.7%,62.9%,49.6%,73.5%
C=C(C)[C@@H]1CC[C@]2(C(=O)OCCCC[P+](c3ccccc3)(c3ccccc3)c3ccccc3)CC[C@]3(C)[C@H](CC[C@@H]4[C@@]5(C)CC[C@H](OC(=O)C(Cl)Cl)C(C)(C)[C@@H]5CC[C@]43C)[C@@H]12,-67.5% (active),-13.3% (active),-62.2% (active),-51% (active),-36.2% (active),-39.6% (active),-58.9% (active),0.798% (active),-45% (active),-34% (active)
O=C(CSC(=S)N1CCCCC1)Nc1ccccc1,92.1%,106%,106%,86.5%,85.8%,98.8%,99.5%,89.9%,86.5%,87.1%
COc1cc(NCC(=O)Nc2cc(Nc3ccc(C)cc3)ncn2)c(Cl)c(OC)c1Cl,103%,82.1%,88.1%,62.1%,121%,92.6%,84.9%,81.8%,60.8%,78.9%
